This note sets out measurements from ChEMBL document CHEMBL1961873, “Compounds: GSK PKIS; Assays: Nanosyn kinase panel” (2012).

The first test deals with Cyclin-dependent kinase 5 (Homo sapiens) (UniProt Q00535). The following applies: at 0.1 µM.
Chain of Cyclin-dependent kinase 5 (Homo sapiens) (Q00535 whole entry, looked up): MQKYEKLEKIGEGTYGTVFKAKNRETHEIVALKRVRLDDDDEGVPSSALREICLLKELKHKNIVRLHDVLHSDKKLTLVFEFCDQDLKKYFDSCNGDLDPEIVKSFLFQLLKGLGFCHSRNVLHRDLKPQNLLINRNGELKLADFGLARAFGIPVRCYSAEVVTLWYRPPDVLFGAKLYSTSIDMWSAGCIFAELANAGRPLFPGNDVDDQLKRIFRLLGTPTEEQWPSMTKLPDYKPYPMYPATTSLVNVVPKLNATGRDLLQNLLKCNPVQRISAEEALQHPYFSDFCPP
Regarding `CCN(CC)Cc1ccc(Nc2nccc(-c3cnn4ncccc34)n2)cc1`, the inhibition (usually the relative decrease from the control value, in per cent) stood at 32.1%.
As for `Fc1ccc(-c2ncn(C3CCNCC3)c2-c2ccnc(Oc3ccc(F)c(F)c3)n2)cc1`, the inhibition was 1.99%.
The same measure, in the same setting: as for `C[C@@H](Oc1cc(-n2cnc3ccc(OCC4CCN(C)CC4)cc32)sc1C(N)=O)c1ccccc1Cl`, the figure is 1.33%.
Regarding `COc1ccc2cc(-c3c(-c4ccncc4)nc(-c4ccc([S+](C)[O-])cc4C)n3C)ccc2c1` (centres undefined), the inhibition was determined as 0.73%.
With `CN1CCN(CCCNc2nc3ccc(Oc4ccc(NC(=O)Nc5cc(C(F)(F)F)ccc5F)cc4)cc3[nH]2)CC1`, the inhibition was -2.74%.
`Nc1nccc(-c2c(-c3ccc(F)cc3)ncn2C2CCC(O)CC2)n1` (centres undefined): the inhibition amounted to 0.55%.
Regarding `c1ccc(Oc2ccc(Nc3ncc(-c4ccccc4)o3)cc2)cc1`, the inhibition turned out to be 0.52%.
The same measure, in the same setting: with `COc1ccc(-c2ccc3c(NC(=O)C4CC4)n[nH]c3n2)cc1` the figure was 0.42%; with `O=C(Nc1n[nH]c2nc(-c3ccco3)ccc12)C1CC1`, -0.11%.
The same measure, in the same setting: with `CCS(=O)(=O)c1ccc(OC)c(Nc2ncc(-c3ccccc3Cl)o2)c1` the figure was 0.11%; with `CN(C)c1ccc2c(c1)/C(=C/Nc1ccc(S(N)(=O)=O)cc1)C(=O)N2`, 16.2%; with `CN(C)CCCNc1nccc(-c2c(-c3ccc(F)cc3)nn3cc(C(F)(F)F)ccc23)n1`, -1.32%.
For `CCC(=O)Nc1ccc(C)c(-c2ccc(C(=O)NCC3CC3)cc2)c1`, the inhibition was 1.58%.
`NS(=O)(=O)c1ccc(Nc2cc(-c3ccc(O)c(F)c3)n[nH]2)cc1`: the inhibition was determined as 20.1%.
As for `COc1cc2ncn(-c3cc(OCCc4ccccc4)c(C(N)=O)s3)c2cc1OC`, the inhibition was determined as 0.7%.
With `Cc1ccc(C(=O)NC(C)C)cc1-c1ccc(C(=O)NCC2CC2)cc1`, the inhibition worked out at 0.55%.
Same read-out and setting: as for `NCc1ccc(-n2c(-c3nonc3N)nc3cnccc32)cc1`, the figure is 4.76%.
For `COc1cc(Nc2ncc3c(C)nc(-c4cccc(C(F)(F)F)c4)n3n2)cc(OC)c1OC`, the inhibition was 1.13%.

The target is the same in a further test. The following applies: at 1 µM.
For the compound `CN(c1ccc(NC(=O)Nc2c(Cl)cccc2Cl)cc1)c1ccnc(Nc2cccc(CS(C)(=O)=O)c2)n1`, the inhibition came out at 1.99%.
For the compound `CCS(=O)(=O)c1ccc(OC)c(Nc2ncc(-c3cccc(-c4ccccc4F)c3)o2)c1`, the inhibition is 3.33%.
In the case of `CS(=O)(=O)CCNCc1ccc(-c2ccc3ncnc(Nc4ccc(OCc5ccccc5)c(Br)c4)c3c2)o1`, the inhibition is -2.4%.
Turning to `N#Cc1ccc(Oc2nccc(-c3c(-c4ccc(F)cc4)ncn3C3CCNCC3)n2)cc1`, the inhibition is 1.15%.
On to `Fc1ccc(-c2ncn(C3CCNCC3)c2-c2ccnc(Oc3ccc4c(c3)OCO4)n2)cc1`, for which the inhibition amounted to 1.51%.
`COc1cc(N2CCN(C(C)C)CC2)ccc1Nc1nc(Nc2ccc(F)cc2C(=O)NC[C@@H](O)CO)c2cc[nH]c2n1`: the inhibition is -4.32%.
The same measure, in the same setting: as for `O=C1NC(=O)C(c2cccc(Cl)c2)=C1Nc1ccc(Cl)c(C(=O)O)c1`, the figure is 1.05%; as for `NC(=O)c1cc(-c2ccncc2)cc(-c2ccccc2)c1N`, 0.44%; as for `CS(=O)(=O)CCNCc1cc(-c2cc3c(Nc4ccc(OCc5cccc(F)c5)c(Cl)c4)ncnc3s2)cs1`, 0.56%.
For the compound `Cc1ccc(C(=O)NC2CCC2)cc1-c1ccc(C(=O)NCC2CC2)cc1`, the inhibition worked out at 1.18%.
The same measure, in the same setting: with `NC(=O)c1cc(-c2ccc(F)cc2)cc(-c2ccncc2)c1N` the figure was -1.83%; with `O=C(Nc1n[nH]c2cc(-c3ccccc3)ccc12)C1CC1`, 5.17%.
Regarding `O=C(Nc1n[nH]c2nc(-c3ccc(O)cc3)c(Br)cc12)C1CC1`, the inhibition turned out to be 55.3%.
On to `C/C(Nc1ccc(S(N)(=O)=O)cc1)=C1/C(=O)Nc2ccccc21`, for which the inhibition is 44.7%.
Still for that read-out and setting: as for `O=C1Nc2ccccc2/C1=C/Nc1ccc(-n2cncn2)cc1`, the figure is 21.5%; as for `CCc1nccc2c1nc(-c1nonc1N)n2CC`, 2.65%.
As for `CCN(CC)Cc1ccc(Nc2nccc(-c3cnn4ncccc34)n2)cc1`, the inhibition worked out at 66.8%.
`Fc1ccc(-c2ncn(C3CCNCC3)c2-c2ccnc(Oc3ccc(F)c(F)c3)n2)cc1`: the inhibition is 3.94%.
`C[C@@H](Oc1cc(-n2cnc3ccc(OCC4CCN(C)CC4)cc32)sc1C(N)=O)c1ccccc1Cl`: the inhibition came to 3.11%.
On the same count and under the same terms, as for `COc1ccc2cc(-c3c(-c4ccncc4)nc(-c4ccc([S+](C)[O-])cc4C)n3C)ccc2c1` (centres undefined), the figure is 2.04%.
For `CN1CCN(CCCNc2nc3ccc(Oc4ccc(NC(=O)Nc5cc(C(F)(F)F)ccc5F)cc4)cc3[nH]2)CC1`, the inhibition is -3.46%.
Consider `Nc1nccc(-c2c(-c3ccc(F)cc3)ncn2C2CCC(O)CC2)n1` (centres undefined), for which the inhibition came out at 1.98%.
In the case of `c1ccc(Oc2ccc(Nc3ncc(-c4ccccc4)o3)cc2)cc1`, the inhibition amounted to 1.6%.
Same read-out and setting: with `COc1ccc(-c2ccc3c(NC(=O)C4CC4)n[nH]c3n2)cc1` the figure was 2.12%; with `O=C(Nc1n[nH]c2nc(-c3ccco3)ccc12)C1CC1`, 1.68%.
On to `CCS(=O)(=O)c1ccc(OC)c(Nc2ncc(-c3ccccc3Cl)o2)c1`, for which the inhibition stood at 0.87%.
